{"source": "PubChem BioAssay AID1822", "about": "(The Scripps Research Institute Molecular Screening Center, 2009)", "note": "Several values for one entry are separate records, joined by “and”; a condition that tells them apart may be missing. Equal entries are not always repeated. Screen size: about 290,000 compounds; about 3,500 (1.2%) were called active. The list comes from a sample in which actives are over-represented; it also holds similar structures and randomly drawn compounds. Values without a mark were called inactive.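 Rule for the calls: active = inhibition above the campaign mean inhibition over all tested compounds plus 3 SD (cut at about 28% in these data); inactive = the rest.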"}
{"system": "M18 aspartyl aminopeptidase (Plasmodium falciparum 3D7)", "assay": "PfM18AAP inhibitors, malaria aminopeptidase, primary screen, biochemical, QFRET, recombinant enzyme (AID 1822);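 note: 0% = plate median of test compound wells and 100% = 2 mM ZnCl2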", "conditions": "H-Glu-NHMec fluorogenic cleavage, at 7.35 µM, stronger effect = higher value"}
{"smiles": "CC(=O)Nc1cccc(C(=O)Nc2nc(C)cs2)c1", "inhibition": "-10.2%"}
{"smiles": "Cn1c2ccc(F)cc2c2nnc(NN)nc21", "inhibition": "30.3% (active)"}
{"smiles": "O=C(CN1CCN(c2ccc(O)cc2)CC1)Nc1ccc(-c2ccccc2)cc1", "inhibition": "42% (active)"}
{"smiles": "O=C(CCn1nnc2ccccc21)OCC(=O)c1ccc([N+](=O)[O-])cc1", "inhibition": "21.8%"}
{"smiles": "Cc1ccc(NC(=O)CSc2sc3c(O)cc(=O)[nH]c3c2C#N)cc1C", "inhibition": "9.88%"}
{"smiles": "CC(/C=C/C1(O)C(C)CC(=O)CC1(C)C)OC1OC(CO)C(O)C(O)C1O", "note": "(stereo not given)", "inhibition": "49.9% (active)"}
{"smiles": "O=C(c1cnn(-c2ccc(Cl)cc2)c1)c1ccccc1O", "inhibition": "-0.75%"}
{"smiles": "CSc1nc2ccccc2c(=O)n1Cc1ccc(F)cc1", "inhibition": "4.37%"}
{"smiles": "CC1=C(C)C(=O)OC(C(C)C2CCC3C4CC=C5CC(OC6OC(COC7OC(CO)C(O)C(O)C7O)C(O)C(O)C6O)CC(O)C5(C)C4CCC23C)C1", "note": "(stereo not given)", "inhibition": "3.15%"}
{"smiles": "C=CCc1cccc(/C=N/NC(=O)COc2ccc(-n3cnnn3)cc2)c1O", "inhibition": "11.8%"}
{"smiles": "COc1ccc(CCNC(=O)CCNS(=O)(=O)c2cc(Br)cnc2N)cc1OC", "inhibition": "-9.76%"}
{"smiles": "CC(=O)c1ccc(N2CCN(C(=O)C3CCN(S(=O)(=O)c4ccc5c(c4)CC(C)N5C(=O)C4CC4)CC3)CC2)cc1", "note": "(stereo not given)", "inhibition": "-0.32%"}
{"smiles": "Cc1cc(C)nc(Nc2n[nH]c(-c3ccccc3N)n2)n1", "inhibition": "-3.26%"}
{"smiles": "COc1cc(N2C(=O)CSC2=S)cc(OC)c1OC", "inhibition": "6.36%"}
{"smiles": "Clc1ccc(N/N=C/c2cccs2)nn1", "inhibition": "31.6% (active)"}
{"smiles": "Cc1ccc(-c2nc3ccccc3[nH]c2=O)cc1", "inhibition": "-7.7%"}
{"smiles": "O=C(CSc1nc(Nc2ccccc2)nc(N2CCOCC2)n1)Nc1cc(Cl)ccc1O", "inhibition": "3.26%"}
{"smiles": "Cc1nc2sc(C(c3ccco3)N3CCC4(CC3)OCCO4)c(O)n2n1", "note": "(stereo not given)", "inhibition": "0.84%"}
{"smiles": "CC(C)Cn1c(N2CCN(C(=O)/C=C/c3ccccc3)CC2)nc2ccccc21", "inhibition": "2%"}
{"smiles": "CCOc1ccccc1/C=N/Nc1nc2ccccc2o1", "inhibition": "2.76%"}
{"smiles": "CN(C)c1ccc(CNC(=O)CN2C(=O)COc3ccc(S(=O)(=O)N4CCCC4)cc32)cc1", "inhibition": "4.42%"}
{"smiles": "COc1ccc(C(=O)NNC(=S)NC(=O)c2ccccc2)cc1", "inhibition": "8.59%"}
{"smiles": "COc1ccc(C(C(=O)NC(C)(C)C)N(Cc2ccc(F)cc2)C(=O)CCC(=O)Nc2cc(C)on2)cc1", "note": "(stereo not given)", "inhibition": "-7.57%"}
{"smiles": "CC(=O)N(c1ccc2oc(=O)sc2c1)S(=O)(=O)c1ccc(C)cc1", "inhibition": "32.7% (active)"}
{"smiles": "N#Cc1ccsc1NC(=O)CN1CCN(S(=O)(=O)c2cc(Cl)ccc2Cl)CC1", "inhibition": "-4.98%"}
{"smiles": "S=C(c1ccccc1)N1CCCC1", "inhibition": "-1.81%"}
{"smiles": "Cc1cc2oc(=O)cc(CN(C)Cc3ccc(OC(F)F)cc3)c2cc1Cl", "inhibition": "-5.26%"}
{"smiles": "COc1cccc(NC(=O)Nc2nnc(N3CCCCC3C)s2)c1", "note": "(stereo not given)", "inhibition": "0.21%"}
{"smiles": "COc1cc(/C=N/Nc2nn3cnnc3c3ccccc23)cc(OC)c1OC", "inhibition": "43.6% (active)"}
{"smiles": "Cn1ncc(Br)c1C(=O)NC1CCCC1", "inhibition": "-2.67%"}
{"smiles": "O=[N+]([O-])c1ccc(N2CCSCC2)cc1O", "inhibition": "7.26%"}
{"smiles": "O=C(CCN1CCN(C/C=C/c2ccccc2)CC1)Nc1ccccc1Cl", "inhibition": "-14.5%"}
{"smiles": "COc1cc(NC(=O)C2=CC(c3ccco3)=NS(=O)(=O)N2C)cc(OC)c1OC", "inhibition": "3.32%"}
{"smiles": "O=C(CN1CCOCC1)Nc1cc(Cl)ccc1Cl", "inhibition": "1.38%"}
{"smiles": "O=C(c1cnc(Cl)c(Cl)c1)N1CCN(S(=O)(=O)c2ccc(F)cc2)CC1", "inhibition": "-8.29%"}
{"smiles": "O=c1[nH]n2c(=O)c3c([nH]c2c1N=Nc1ccccc1)CCC3", "inhibition": "31.3% (active)"}
{"smiles": "CCN1CCN(c2cc3nc(C)n(Cc4ccccc4)c(=O)c3cc2NC(=O)c2ccccc2F)CC1", "inhibition": "-2.2%"}
{"smiles": "CSc1nccc(NC(=O)c2ccc(C(C)(C)C)cc2)n1", "inhibition": "-0.09%"}
{"smiles": "O=C(CSC(=S)N1CCOCC1)c1ccccc1", "inhibition": "4.44%"}
{"smiles": "COc1ccc(C(CNC(=O)COc2ccc([N+](=O)[O-])cc2)N2CCCCC2)cc1", "note": "(stereo not given)", "inhibition": "-7.22%"}
{"smiles": "N#Cc1cccc(CSc2ncnc(N)n2)c1", "inhibition": "3.53%"}
{"smiles": "CCOC(=O)CSc1nc2sc3c(c2c(=O)[nH]1)CC(C)(C)OC3", "inhibition": "10.6%"}
{"smiles": "Cc1nc2ccc(S(=O)(=O)NCC(=O)O)cc2s1", "inhibition": "51.8% (active)"}
{"smiles": "CCOc1ccccc1N1C(=O)CC(Sc2nccc(C)n2)C1=O", "note": "(stereo not given)", "inhibition": "-4.13%"}
{"smiles": "O=C(Nc1ccc(F)cc1)c1ccc(S(=O)(=O)NCc2cccnc2)cc1", "inhibition": "1.68%"}
{"smiles": "Cc1ccc(S(=O)(=O)NNC(=O)Nc2cccc3ccccc23)cc1", "inhibition": "10.5%"}
{"smiles": "O=C(Nc1ccccc1Cl)Nn1cnnc1", "inhibition": "77.6% (active)"}
{"smiles": "COc1ccc(Cl)cc1NC(=O)CN1CCN(C(=O)N2CCOCC2)CC1", "inhibition": "-7.2%"}
{"smiles": "O=c1[nH]c2c(c(=O)n1Cc1ccccc1)CCC2", "inhibition": "-7.19%"}
{"smiles": "CCOC(=O)c1c(-c2ccccc2)oc2cc(Br)c(O)c(C=O)c12", "inhibition": "28.4% (active)"}
{"smiles": "COc1cccc(N(CC(=O)NCc2ccccc2)C(=O)CCC(=O)Nc2nccs2)c1", "inhibition": "-7.44%"}
{"smiles": "CNC(=O)/C(C#N)=C/c1c(F)cccc1Cl", "inhibition": "-1.65%"}
{"smiles": "C/C(Cc1ccccc1)=N\\NC(=O)CNC(=O)c1ccccc1Cl", "inhibition": "6.33%"}
{"smiles": "O=C(Nc1cc(N2CCOCC2)ncn1)NC1(C(F)(F)F)Oc2ccc(Cl)cc2O1", "note": "(stereo not given)", "inhibition": "89.4% (active)"}
{"smiles": "O=S(=O)(c1ccc(Br)cc1)c1nc(-c2ccccc2)oc1N1CCOCC1", "inhibition": "-11.7%"}
{"smiles": "O=C(CCc1nnc2ccc(NCc3ccco3)nn12)Nc1cc(F)ccc1F", "inhibition": "26%"}
{"smiles": "Cc1cc(C)c([N+](=O)[O-])cc1-c1ccc(/C=N/NC(=O)c2nonc2N)o1", "inhibition": "4.59%"}
{"smiles": "COc1cccc(OCc2nnc3n2N=C(c2ccccc2)C(CC(=O)O)S3)c1", "note": "(stereo not given)", "inhibition": "3.81%"}
{"smiles": "Cc1nnc(SCC(=O)Nn2cnnc2)s1", "inhibition": "41.6% (active)"}
{"smiles": "O=C(Nn1c(-c2ccccc2)nc2ccccc2c1=O)c1ccc([N+](=O)[O-])cc1", "inhibition": "-0.32%"}
{"smiles": "Cc1cccn2c(=O)c3cc(C(=O)NCCN4CCOCC4)c(=N)n(Cc4cccnc4)c3nc12", "inhibition": "7.09%"}
{"smiles": "CCCc1cc(=O)oc2c(C)c(OCC(=O)N3CCC(C(=O)O)CC3)ccc12", "inhibition": "5.91%"}
{"smiles": "COc1cccc(C(=O)Nc2nnc(S(=O)(=O)N(C)c3ccccc3)s2)c1", "inhibition": "-1.4%"}
{"smiles": "O=C(Cc1ccccc1)Nc1c(C(=O)N2CCCCCC2)cnn1-c1ccccc1", "inhibition": "5.1%"}
{"smiles": "Cc1ccc(C)n1NC(=O)c1ccc([N+](=O)[O-])cc1", "inhibition": "3.79%"}
{"smiles": "CC1(C)CC(=O)C/C(=N\\NC(=O)c2cccs2)C1", "inhibition": "38.3% (active)"}
{"smiles": "Cc1ccc(CNC(=O)C(=O)c2cn(CC(=O)N3CCCC3)c3ccccc23)cc1", "inhibition": "2.97%"}
{"smiles": "O=C(CO/N=C/c1ccccc1O)NNC(=O)c1ccccc1Cl", "inhibition": "43.1% (active)"}
{"smiles": "Oc1ccc(/C=N/Nc2nc(-c3ccccc3F)nc3ccccc23)c(O)c1", "inhibition": "18%"}
{"smiles": "Cc1cc(N2CCOCC2)nc(-c2ccc(Br)cc2)n1", "inhibition": "-2.46%"}
{"smiles": "O=C(NC1Cc2ccccc2C1)c1cc(COc2cccc(C(F)(F)F)c2)on1", "inhibition": "0.88%"}
{"smiles": "O=C(CSC1=NCCS1)Nc1nc(-c2ccccc2)cs1", "inhibition": "4.17%"}
{"smiles": "CCc1nn(CCCN2CCN(c3cccc(Cl)c3)CC2)c(=O)n1CCOc1ccccc1", "inhibition": "8.14% and 7.54%"}
{"smiles": "Cc1ccc(C2Nc3cccc4cccc(c34)N2)cc1", "inhibition": "19.1%"}
{"smiles": "O=C(CCc1ccccc1)Nc1ncc([N+](=O)[O-])s1", "inhibition": "4.6%"}
{"smiles": "CCOc1ccc(C2C(C#N)=C(N)N(N(C)C)C3=C2C(=O)CCC3)cc1", "note": "(stereo not given)", "inhibition": "8.27%"}
{"smiles": "O=C(N/N=C/c1coc2ccccc2c1=O)c1cc2ccccc2o1", "inhibition": "36.8% (active)"}
{"smiles": "CNC(=O)c1c(NC(NC(=O)c2ccco2)C(=O)c2ccc(Cl)cc2)sc2c1CCCC2", "note": "(stereo not given)", "inhibition": "35% (active)"}
{"smiles": "O=C(CC(n1cncn1)C(Cl)(Cl)Cl)c1ccc([N+](=O)[O-])cc1", "note": "(stereo not given)", "inhibition": "55.3% (active)"}
{"smiles": "CC(C)(C)N(Cc1ccccc1)C(=O)c1ccncc1", "inhibition": "2.34%"}
{"smiles": "CCC(C)[C@H](NC(=O)N1CCn2c1nc1ccccc12)C(=O)NCc1ccc(OC)cc1", "note": "(stereo not given in full)", "inhibition": "9.53%"}
{"smiles": "Cc1ccc(S(=O)(=O)N/N=C\\c2cc3c(cc2[N+](=O)[O-])OCO3)cc1", "inhibition": "51.5% (active)"}
{"smiles": "Cc1cccc(N2CCN(C(=O)CCS(=O)(=O)c3ccc4c(c3)NC(=O)C(C)S4)CC2)c1C", "note": "(stereo not given)", "inhibition": "-6.34%"}
{"smiles": "Nc1ccc(C(=O)Nc2ccccc2N)cc1", "inhibition": "-8.23%"}
{"smiles": "O=C(Nc1ccc(C(=O)N2CCOCC2)cc1)Nc1cccc(C(F)(F)F)c1", "inhibition": "-2.75%"}
{"smiles": "CC(=O)c1c(C)n(-c2ccc(C)cc2)c2ccc(O)cc12", "inhibition": "-3.09%"}
{"smiles": "Oc1c(C(c2cccs2)N2CCN(c3ccc(F)cc3)CC2)sc2ncnn12", "note": "(stereo not given)", "inhibition": "16.4%"}
{"smiles": "COC(=O)/C=C\\C(=O)Nc1cccc([N+](=O)[O-])c1", "inhibition": "-7.77%"}
{"smiles": "CCN1CCN(C(=O)C2CCN(S(=O)(=O)c3cc(Cl)ccc3Cl)CC2)CC1", "inhibition": "-5.08%"}
{"smiles": "O=C(/C=C/Nc1ccccc1OC(F)(F)F)C(F)(F)F", "inhibition": "-3.52%"}
